Assay results from patent US20030175730, “Multivalent RNA aptamers and their expression in multicellular organisms” (published 2003).

target: B52 (SRp55) full length (Drosophila melanogaster, UniProt P26686 P26686:1-350); assay: EMSA; almost a factor of three; conditions: tags: baculovirus/Sf9 expressed, SR protein purification; label: 32P-UTP; ssRNA
Method: All binding assays were performed in 20 μl volume in 1× binding buffer described above. A typical binding assay using labeled RNA contains about 20 finole of ³²P-labeled RNA probe and differing amounts (1-10 pmole) of B52 protein. A typical binding assay using the truncated versions of B52 contains 1 μl of the ³⁵S-labeled translation reaction mixture with 2 pmoles of unlabeled RNA transcript (the final concentration of RNAs in this reaction was 100 nM and concentration of the labeled B52 proteins was much lower). The reactions were allowed to equilibrate for 15-20 minutes at ambient temperature before being subjected to filter binding, gel shift, or UV crosslinking.
To determine the sequence/structure requirements for binding by B52, deletion and substitution mutations, and antisense constructs of BBS were designed in light of the shared sequence motif and predicted secondary structures (FIG. 4). These short RNA transcripts were produced by in vitro transcription of synthetic templates, and their affinity to B52 was assayed by band shift.

Chain of B52 (SRp55) full length (P26686 other isoform, or with tags, fused parts or gaps): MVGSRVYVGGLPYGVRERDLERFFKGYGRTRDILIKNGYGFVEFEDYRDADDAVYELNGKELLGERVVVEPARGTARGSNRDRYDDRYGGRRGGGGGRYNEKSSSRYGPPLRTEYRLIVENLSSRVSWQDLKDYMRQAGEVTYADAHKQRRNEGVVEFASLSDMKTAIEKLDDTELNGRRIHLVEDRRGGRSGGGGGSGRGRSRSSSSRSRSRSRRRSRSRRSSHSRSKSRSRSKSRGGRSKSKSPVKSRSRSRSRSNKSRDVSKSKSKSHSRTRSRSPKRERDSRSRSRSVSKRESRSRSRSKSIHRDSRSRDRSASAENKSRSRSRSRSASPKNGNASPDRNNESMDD

| Sequence | binding signal |
| --- | --- |
| GGACGAUCAACCAGGCGACAGU | ~3 fold lower affinity than BBS-II |
